Screen size: about 370,000 compounds; about 6,800 (1.8%) were called active. The sample holds actives, similar compounds and a random draw of the others, so the mix is not that of the screen. Values without a mark were called inactive.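 The calls were made as follows: active = activation above a cutoff set at the mean of all screened compounds plus 3 SD (cut at about 10% in these data); inactive = the rest.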
These molecules were tested on Nuclear hormone receptor DAF-12 (Heterodera glycines), GAL4 fusion (assay: hgDAF-12 GAL4 fusion reporter activation – cell-based, luminescence, HEK293, UAS-luciferase, primary screen (AID 687014;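 also: 0% = DMSO wells and 100% = sodium butyrate wells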)). Conditions: HEK293 GAL4-hgDAF12 UAS-luciferase reporter, agonist luminescence; at 6.8 µM; hits give high values; normalized to butyrate control.

Row | Structure (SMILES) | activation
1 | COc1ccc(N=C(C)c2sc3ccccc3c2O)cc1 | 13.8% (active)
2 | CCc1ccc(Oc2coc3cc(O)ccc3c2=O)cc1 | 2.19%
3 | CSCCC(NC(=O)c1ccco1)C(=O)Nc1cc(C)ccn1 (configuration not stated) | 11.9% (active)
4 | Cc1csc(SCC(=O)Nc2sccc2C#N)n1 | 17.8% (active)
5 | C[C@H]1[C@H](c2ccccc2)Oc2cc(Br)ccc2S(=O)(=O)N1Cc1cccc(F)c1 | -2.03%
6 | COc1cccc(C(NC(C)=O)c2nc(-c3cnc4ccccc4c3)cs2)c1 (configuration not stated) | -1%
7 | COC(=O)C1=C(C)N(Cc2cccc(C(F)(F)F)c2)C(=NCc2ccccc2)NC1c1ccc(Cl)cc1 (configuration not stated) | 4.18%
8 | O=C(O)c1n[nH]nc1-c1ccccc1 | -0.69%
9 | COc1ccc(C(C)(NC(C)=O)c2nc(-c3ccc(S(C)(=O)=O)cc3)cs2)cc1 (configuration not stated) | -0.04%
10 | Cc1ccc2nc(-c3ccc(Br)cc3)cn2c1 | -6.8%
11 | COc1ccc(CCNC(=O)CSc2nc3c([nH]2)c(=O)n(C)c(=O)n3C)cc1 | 0.07%
12 | O=C(Nc1cc(-c2nc3ncccc3o2)ccc1Cl)c1ccco1 | 2.36%
13 | CCOC(=O)c1c(NC(=S)Nc2ccccc2)sc2c1CCN(C)C2 | -0.1%
14 | COC(=O)[C@]12C[C@H](CC(=O)NCc3ccc(OC)c(OC)c3)C(=O)N(Cc3ccccc3)C1=C[C@H](C(C)C)O[C@@H]2C1CC1 | -0.64%
15 | COC(=O)C[C@@H]1CC[C@@H]2[C@@H](COc3ccc(NC(=O)Nc4ccc(F)c(F)c4)cc3C(=O)N2C)O1 | 0.28%
16 | C/C(=N\NC(=O)CSc1nc2ccccc2c(=O)n1-c1ccccc1C)c1cccs1 | -2.57%
17 | COc1cccc(/C=C2\CC3(OC(C)=O)CCCN2C3)c1 (configuration not stated) | 1.14%
18 | COc1ccc2cc(CCl)c(Cl)nc2c1 | 5.31%
19 | COc1ccc(-c2cn3ccsc3n2)cc1 | 14.1% (active)

Row | Structure (SMILES) | activation
20 | O=C1CC[C@@H](COc2ccc3[nH]cc(-c4ccccc4)c3c2-c2ccccc2)N1 | -0.08%
21 | CC(NC(=O)c1cccc2ccccc12)c1ccc2c(c1)CCCC2 (configuration not stated) | 1.33%
22 | O=C(NCCCc1ccccc1)c1cc(COc2c(F)cccc2F)on1 | 4.73%
23 | COC(=O)c1ccc(NC(=S)NN2CCOCC2)cc1 | 10.6% (active)
24 | Cc1ccc(-n2nc3cc(C)c(NC(=O)c4cccnc4)cc3n2)cc1 | 3.33%
25 | C#CCN([C@H](C(=O)OC)C(C)CC)S(=O)(=O)c1ccccc1Br (some centres not stated) | 0.28%
26 | O=C(C(=O)N1CCC(CNC(=O)c2cccnc2Cl)CC1)c1cccs1 | 1.44%
27 | C[C@@H]1ON(C)[C@H]2C[C@H]3c4cc(N5CCOCC5)ccc4CCN3C[C@@H]12 | -4.54%
28 | COC(=O)c1cc2c(N)c(C(=O)c3ccc(Cl)cc3)sc2nc1C(OC)OC | -0.74%
29 | Cc1ccc(-c2nc3ccccc3[nH]c2=O)cc1 | 10.9% (active)
30 | CC(C)c1cc(NCc2ccccn2)n2c(nc3ccccc32)c1C#N | 3.15%
31 | Cc1cnc(C(=O)N2CCCC(C(=O)c3ccc(C(F)(F)F)cc3)C2)cn1 (configuration not stated) | 19.4% (active)
32 | Cc1ccoc1C(=O)Nc1cccc(Oc2ccccc2)c1 | 11.7% (active)
33 | CC(=O)Nc1cccc(-c2csc(Nc3cccc(C)n3)n2)c1 | 16.6% (active)
34 | Cc1nc2c(C(=O)NCc3cccs3)cnn2c(C)c1Cc1ccc(F)cc1 | -1.35%
35 | CCCC1(C(=O)OCC)NC(c2ccc(N(C)C)cc2)C2C(=O)N(c3ccc4c(c3)OCCO4)C(=O)C21 (configuration not stated) | -2.1%
36 | COC(=O)c1c(NC(C)=O)sc(C(=O)Nc2ccccc2OC)c1C | -3.24%
37 | O=C(CSc1cccc[n+]1[O-])c1ccc(-c2ccccc2)cc1 | 10.8% (active)
38 | Cc1ccc(C(=O)O/N=C(\N)c2ccccn2)cc1Cl | 4.09%

Row | Structure (SMILES) | activation
39 | CN(c1ccc(O)cc1)c1nc(-c2cccnc2)cs1 | 11% (active)
40 | CC(C)CNc1cccc2c1S(=O)(=O)N(Cc1cn(Cc3ccc(Cl)cc3)nn1)Cc1ccccc1O2 | 1.68%
41 | c1ccc(CN=C2Nc3ccccc3CS2)nc1 | 15% (active)
42 | Cc1ccc(OCCOc2cccc(/C=N/NC(N)=O)c2)cc1 | 5.18%
43 | Cc1nc2cc(NCc3cccs3)ccc2n1C | 8.48%
44 | O=C(CN1C(=O)C2C3C=CC(C3)C2C1=O)Nc1nc(-c2ccccn2)cs1 (configuration not stated) | 0.17%
45 | COC(=O)[C@]12C[C@H](CC(=O)NCc3cccc(C(F)(F)F)c3)C(=O)N(Cc3ccc4c(c3)OCO4)C1=C[C@H](COCc1ccccc1)O[C@@H]2C | 1.05%
46 | C/C(=N\Nc1ccc(S(N)(=O)=O)cc1[N+](=O)[O-])c1cccs1 | -0.57%
47 | C[C@H](CO)N1C[C@H](C)[C@@H](CN(C)C(=O)Nc2ccccc2F)OCc2cn(nn2)CCCC1=O | 4.8%
48 | COc1ccc(SSc2ccc(OC)cc2C(=O)O)c(C(=O)O)c1 | -1.26%
49 | Cc1ccc(C)c(CN2CCC(CNC(=O)C3CCCN(c4ncnc5c4nc4n5CCCCC4)C3)CC2)c1 (configuration not stated) | -0.85%
50 | CC(=O)c1c(Nc2ccccc2)sc(C(=O)c2ccccc2)c1C | 4.88%
51 | CCOC(=O)[C@]12CCCC3=C1N(CCC3)C(=O)[C@@H](CC(=O)NCc1cccs1)C2 | 1.07%
52 | CCCCOCC1CN(CCCC)S(=O)(=O)c2c(Oc3ccc(F)cc3)cccc2O1 (configuration not stated) | 3.59%
53 | COC(=O)[C@]12C[C@H](CC(=O)N3CCN(C(=O)C4CC4)CC3)C(=O)N(CCC3=CCCCC3)C1=C[C@H](C(C)C)O[C@@H]2C1CC1 | 1.54%
54 | O=C(CSc1nnc2ccccn12)c1ccccc1 | 8.56%
55 | FC(F)(F)c1cccc(Cn2ccc3ccc(-c4ccc5ccn(Cc6ccccc6)c5c4)cc32)c1 | -0.72%
56 | Cc1ccc(SCCC(=O)NC(C(C)C)C(C)C)cc1 | -2.93%
57 | O=C1NC[C@H](CCCCN2C[C@H](Cc3ccccc3)N(Cc3ccccc3)C(=O)C2=O)N(CCc2ccc(O)cc2)C1=O | 0.18%
